Records with an inconclusive call do not appear. Values without a mark were called inactive. Active and inactive are the calls of the source. Calls come from the whole dose curve; as a rule, active = well fitted curve in the direction sought with a large enough effect; inconclusive = small, poorly fitted or top-dose-only effect, or another doubt; inactive = no such curve, though single readings can be large; an effect the other way counts as inactive or inconclusive.
Assay: P-glycoprotein substrates identified in KB-3-1 adenocarcinoma cell line, qHTS therapeutic library screen (AID 1346986); note: nearly all actives have a fitted effect of over 60% in size;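 note: potency is for cytotoxicity meaning loss of cell viability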
Conditions: KB-3-1 parental cells viability, CellTiter-Glo, 72 h; series mostly up to 44.5 µM; activity change, negative = cytotoxicity: at the top concentration
Summary of the method: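 Dose-response cytotoxicity, KB-3-1 vs P-gp-high KB-8-5-11, no colchicine in assay medium. Read: CellTiter-Glo at 72 h.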
Potency is the fitted concentration of half-maximal effect.

SMILES | outcome | Potency
CC(=O)OC[C@]12[C@H](OC(C)=O)C(=O)[C@@H]3[C@@H](OC(C)=O)[C@@]14O[C@@]3(C)COC(=O)c1cccnc1[C@@H](C)[C@H](C)C(=O)O[C@@H]([C@H](OC(C)=O)[C@@H]2OC(C)=O)[C@]4(C)O | inactive [at 17.4 µM] | –
Cc1nc2c(-c3cnc(N)nc3)nc(N3CCOCC3)nc2n1C(C)C | – | 259 nM (active)
COc1cc([C@H]2OC[C@]3(OC(C)=O)[C@@H](c4ccc(O[C@@H]5O[C@H](CO)[C@@H](O)[C@H](O)[C@H]5O)c(OC)c4)OC[C@H]23)ccc1O | inactive [at 17.4 µM] | –
C/C=C(\C)C(=O)O[C@@H](C)[C@H]1CC[C@]2(O)C3CCC4C[C@@H](OC5CC(OC)C(OC6CC(OC)C(OC7CC(OC)C(OC8OC(C)C(OC9OC(CO)C(O)C(O)C9O)C(OC)C8O)C(C)O7)C(C)O6)C(C)O5)CC[C@]4(C)C3[C@H](O)[C@@H](O)[C@]12C (stereo partly specified) | inactive [at 9.29 µM] | –
CC(C)c1nc(N(C)S(C)(=O)=O)nc(-c2ccc(F)cc2)c1/C=C/[C@@H](O)C[C@@H](O)CC(=O)O | inactive | –
COC1CC(=O)CCC(C)OC(=O)CC1O (stereo unspecified) | inactive | –

Assay: P-glycoprotein substrates identified in KB-8-5-11 adenocarcinoma cell line, qHTS therapeutic library screen (AID 1346987); note: nearly all actives have a fitted effect of over 65% in size; for activity change, negative = cytotoxicity: % is set by controls: 0 for no effect and ±100 for the full control effect
Conditions: KB-8-5-11 (P-gp overexpressing) viability, CellTiter-Glo, 72 h; series mostly up to 44.5 µM; activity change, negative = cytotoxicity: at the top concentration
Summary of the method: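 Human cervical adenocarcinoma KB-8-5-11 cells, selected in colchicine to over-express P-gp and assayed without it, were exposed for 72 h to titrated compounds. An ATP-based luminescent viability signal gave AC50.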

SMILES | outcome | activity change, negative = cytotoxicity | Potency
NC(=O)c1ccc(OCC2NC(=O)C3CCCN3C2=O)cc1 (stereo unspecified) | inactive | – | –
COC(=O)C1=CO[C@@H](O[C@@H]2O[C@H](CO)[C@@H](O)[C@H](O)[C@H]2O)[C@@H]2[C@@H](C(=O)OC)[C@@H](O)C(O)[C@H]12 (stereo partly specified) | – | 1.87% [at 17.3 µM] | –
CCC/C=C/C(=O)O[C@H]1CC(C)(C)CC2[C@]13[C@H](O)O[C@@]21CCC2[C@@]4(C)CC[C@H](O[C@@H]5O[C@H](C(=O)O)[C@@H](O)[C@H](O[C@@H]6O[C@H](CO)[C@H](O)[C@H](O)[C@H]6O[C@@H]6O[C@@H](C)[C@H](O)[C@@H](O)[C@H]6O[C@@H]6OC[C@](O)(CO)[C@H]6O)[C@H]5O[C@@H]5O[C@H](CO)[C@H](O)[C@H](O)[C@H]5O)C(C)(C)C4CC[C@@]2(C)[C@]1(C)C[C@H]3OC(C)=O (stereo partly specified) | – | 0.402% [at 9.29 µM] | –
CC(=O)OC[C@]12[C@H](OC(C)=O)C(=O)[C@@H]3[C@@H](OC(C)=O)[C@@]14O[C@@]3(C)COC(=O)c1cccnc1[C@@H](C)[C@H](C)C(=O)O[C@@H]([C@H](OC(C)=O)[C@@H]2OC(C)=O)[C@]4(C)O | – | 6.33% [at 17.3 µM] | –
Cc1coc2c1CC1OC1(C)CCC1OC1(C)C2 (stereo unspecified) | inactive | – | –
C[C@@H]1C(=O)O[C@H]2[C@H]1CC[C@@]1(C)C(=O)C=C[C@](C)(O)[C@H]21 | inactive | – | –
Cc1nc2c(-c3cnc(N)nc3)nc(N3CCOCC3)nc2n1C(C)C | – | – | 259 nM (active)
COc1cc([C@H]2OC[C@]3(OC(C)=O)[C@@H](c4ccc(O[C@@H]5O[C@H](CO)[C@@H](O)[C@H](O)[C@H]5O)c(OC)c4)OC[C@H]23)ccc1O | inactive [at 17.3 µM] | – | –
C[C@@H]1C(=O)O[C@H]2CC34[C@H]5C[C@@H](C(C)(C)C)C36[C@@H](OC(=O)[C@@H]6O)O[C@@]4(C(=O)O5)[C@]21O (stereo partly specified) | inactive [at 17.3 µM] | – | –
N#Cc1ccnc(N2C(=O)CC[C@H]2C(=O)N(c2cncc(F)c2)[C@H](C(=O)NC2CC(F)(F)C2)c2ccccc2Cl)c1 | – | -20.7% | –
C=CC(C)(O)CC/C=C(/C)C(=O)OC1C(OC2OCC(OC3OC(CO)C(O)C(O)C3O)C(OC3OCC(O)C(OC4OC(C)C(O)C(O)C4O)C3O)C2O)COC(OC(=O)C23CCC(C)(C)CC2C2=CCC4C5(C)CCC(OC6OC(CO)C(OC7OC(CO)C(O)C(OC8OCC(O)C(O)C8O)C7O)C(O)C6O)C(C)(C)C5CCC4(C)C2(C)CC3O)C1O (stereo unspecified) | – | -0.997% [at 5.11 µM] | –
COc1cc(/C=C/C(=O)O[C@H]2[C@H](O)[C@@H](CO)O[C@@]2(CO)O[C@H]2O[C@H](COC(=O)c3ccc(O)cc3)[C@@H](O)[C@H](O)[C@H]2O)cc(OC)c1OC | inactive [at 17.3 µM] | – | –
NC(=O)[C@H]1CCCCc2c1[nH]c1ccc(Cl)cc21 | – | 8.12% [at 17.3 µM] | –
COc1ccc(C(=O)O[C@H]2CC(C)=CC[C@@]3(C)[C@@H](OC(C)=O)C[C@@](O)(C(C)C)[C@H]23)cc1 | – | -2.94% [at 17.3 µM] | –
O=C(/C=C/c1ccc(O)cc1)OC[C@H]1O[C@@H](OC(=O)/C=C/c2ccccc2)[C@H](O)[C@@H](O)[C@@H]1O | – | 2.77% [at 17.3 µM] | –
CCNC(=O)CCC/C=C\C[C@@H]1[C@@H](/C=C/C(O)CCc2ccccc2)[C@@H](O)C[C@@H]1O (stereo partly specified) | inactive | – | –
C/C=C(\C)C(=O)O[C@@H](C)[C@H]1CC[C@]2(O)C3CCC4C[C@@H](OC5CC(OC)C(OC6CC(OC)C(OC7CC(OC)C(OC8OC(C)C(OC9OC(CO)C(O)C(O)C9O)C(OC)C8O)C(C)O7)C(C)O6)C(C)O5)CC[C@]4(C)C3[C@H](O)[C@@H](O)[C@]12C (stereo partly specified) | – | 2.39% [at 9.29 µM] | –
CC1[C@@H](O)[C@@H](O)C2[C@]3(C)C(C[C@H]4OC(=O)[C@H](O)[C@]1(O)[C@@]24C)C(C)(O)C[C@H](O)[C@H]3O (stereo partly specified) | inactive [at 17.3 µM] | – | –
CC1NC(=O)C(Cc2c[nH]c3ccccc23)NC1=O (stereo unspecified) | inactive | – | –
CC1=C2C(=O)C=C(CO)[C@@H]2[C@H]2OC(=O)[C@H](C)[C@@H]2[C@@H](O)C1 | – | 6.88% | –

SMILES | outcome | activity change, negative = cytotoxicity | Potency
CC(C)c1nc(N(C)S(C)(=O)=O)nc(-c2ccc(F)cc2)c1/C=C/[C@@H](O)C[C@@H](O)CC(=O)O | – | 1.75% | –
CC(=O)N[C@H]1CCN(c2ccc(C3=NOC(CN[S+](=O)([O-])C(C)C)C3)cc2F)C1 (stereo partly specified) | inactive | – | –
CN(C)C/C=C/C(=O)Nc1ccc(C(=O)Nc2cccc(Nc3ncc(Cl)c(-c4c[nH]c5ccccc45)n3)c2)cc1 | – | – | 5170 nM (active)
C[C@]12CCC(=O)C=C1[C@@H](O)C[C@@H]1[C@@H]2[C@@H](O)C[C@@]2(C)[C@H]1CC[C@]2(O)C(=O)CO | inactive | – | –
C=C(C)C(C)C1OC23CC4(CO2)C(CCC2C5(C)CCC(OC6OCC(O)C(OC7OC(CO)C(O)C(OC8OCC(O)C(O)C8O)C7O)C6OC6OC(CO)C(O)C6O)C(C)(C)C5CCC24C)C3C(C)(O)C1OC(C)=O (stereo unspecified) | – | 3.91% [at 9.29 µM] | –
CCc1nc(C(N)=O)c(Nc2ccc(N3CCC(N4CCN(C)CC4)CC3)c(OC)c2)nc1NC1CCOCC1 | – | – | 5700 nM (active)
CC(C)(O)CNc1nc(Nc2ccnc(C(F)(F)F)c2)nc(-c2cccc(C(F)(F)F)n2)n1 | – | -17.9% [at 17.3 µM] | –
C[C@@]12C[C@]3(O)O[C@H](O1)[C@]1(COC(=O)c4ccccc4)[C@H]3C[C@@]12O[C@@H]1O[C@H](COC(=O)c2ccccc2)[C@@H](O)[C@H](O)[C@H]1O | inactive [at 17.3 µM] | – | –
O=C(OCC12OC1C=CC(OC(=O)c1ccccc1)C2O)c1ccccc1 (stereo unspecified) | – | 5.62% | –
CN1CC[C@@H](NC(=O)Nc2ccc(C#N)cc2)C[C@@H]1c1nc2ccccc2[nH]1 | – | 1.99% | –
CN1CCC(c2c[nH]c3ccc(NC(=O)c4ccc(F)cc4)cc23)CC1 | inactive | – | –
C[C@H](NCc1ccc(OCc2ccccc2F)cc1)C(N)=O | inactive | – | –
COC1CC(=O)CCC(C)OC(=O)CC1O (stereo unspecified) | inactive | – | –
Cc1cc(C)c(S(=O)(=O)N(Cc2ccc(-c3cccc(S(C)(=O)=O)c3)cc2)Cc2ccc(C(F)(F)F)o2)c(C)c1 | – | -11.5% | –
C=C1CC/C=C(/CO)C(=O)C[C@@H]2[C@@H]1CC2(C)C | inactive | – | –
COc1cc2c(cc1O)C1(OC)Cc3ccc4c(c3C1N(C)CC2)OCO4 (stereo unspecified) | – | 4.82% | –
CC1OC(OC2C(O)C(C(=O)O)OC(OC3CCC4(C)C(CCC5(C)C4C=CC4=C6CC(C)(C)CC(O)C6(C)CCC45C)C3(C)C)C2OC2OCC(O)C(O)C2O)C(O)C(O)C1O (stereo unspecified) | inactive [at 9.29 µM] | – | –
COc1cc2c(cc1O)C1(Cc3ccc4c(c3C1=O)OCO4)N(C)CC2 (stereo unspecified) | inactive | – | –
O=C(c1ccc(NS(=O)(=O)c2cccc3cccnc23)cc1)N1CCN(CC2CC2)CC1 | – | -17% | –
COC(=O)[C@@H]1C2CC3c4[nH]c5ccccc5c4CCN3CC2CC[C@@H]1O (stereo partly specified) | – | 0.704% | –

Reference: PubChem BioAssay (NCATS)
